# Laboratory results taken from PubChem BioAssay (NCI).
# This is part of a sample that, as a whole, favours compounds with a hit. Of some 83,000 tested, about 20% had one in any assay.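 Activity criterion: percent growth below 10, measured after cells in 96-well plates were exposed to a single compound concentration for 48 hours.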 Unmarked numbers belong to inactive results.
# System: NCI-H226 lung
# Test: NCI-60 one-dose screen, 48 h (100 = growth as untreated, 0 = no growth, -100 = all killed)
# Details: 10 µM
# Protocol: Growth inhibition of the NCI-H226 human Non-Small Cell Lung tumor cell line is measured as a screen for anti-cancer activity. Cells are grown in 96 well plates and exposed to the test compound for 48 hours. Compounds are tested at a single concentration, which is 10^-5 M for most compounds. The reported endpoint is percent growth (GI% or GIPRCNT), where numbers from 0 - 100% represent growth inhibition, and numbers from -100% - 0 represent cell death. For example, a value of 40 represents 60% growth inhibition. A value of 0 means no net growth occurred over the course of the experiment. A value of -40 indicates 40% of cells at the beginning of the experiment died by the end of the experiment. A value of -100 means all cells are dead at the end of the experiment.
# NCI-60 Human Tumor Cell Lines Screen was performed using the standard one-dose NCI protocol, which is described in more detail at https://dtp.cancer.gov/discovery_development/nci-60/default.htm.
# Compounds with GIPRCNT values below 10 were considered active. Activity score was based on GIPRCNT using the following formula: […]
# Score is 0 for GIPRCNT values of 100 or above, 50 for GIPRCNT values of 0, and 100 for GIPRCNT values of -100.
row,Compound,growth
1,Cc1nc2cc(Nc3nc(N4CCOCC4)nc(N4CCN(C)CC4)n3)ccc2n1Cc1ccccc1,71.3%
2,Cn1c2c(cc(S(=O)(=O)c3ccccc3)c1=O)CCc1c-2cnn1-c1cccc(Cl)c1,84.6%
3,COc1cccc(-c2ccc3c(c2)C2CCN(Cc4ccccc4)C3C2)c1 (stereo not given),99.2%
4,O=C1CC2c3cc(-c4cc5ccccc5o4)ccc3CCN2C(=O)N1c1ccccc1 (stereo not given),93.5%
5,COc1cc(NC(=O)COc2ccccc2)c(C(N)=O)cc1OC,76.5%
6,Cn1c2c(cc(S(=O)(=O)c3ccccc3)c1=O)CCc1c-2cnn1-c1ccccc1Cl,117%
7,Cn1c(=O)c(S(=O)(=O)c2ccccc2)cc2ccc3c(cnn3-c3ccc(Cl)cc3)c21,55.6%
8,Cc1nn(-c2ccccc2)c2nc3nc4c(c(N)c3c(-c3ccc(Cl)cc3)c12)CCCC4,83.4%
9,O=[N+]([O-])c1ccc(O)c2ncccc12,81.1%
10,CC1(C)N=C(N)N=C(N)N1c1cccc(OCCOc2cccc([N+](=O)[O-])c2)c1,98.2%
11,CON=C1C[C@]2(C[C@@H]3C[C@@H](C/C=C(\C)C[C@@H](C)/C=C/C=C4\CO[C@@H]5[C@H](O)C(C)=C[C@@H](C(=O)O3)[C@]45O)O2)O[C@H](/C(C)=C/C(C)C)[C@H]1C,72%
12,CCCCCCCCCCCCCCNc1nc(CO)ncc1-c1ccc(C(F)(F)F)cc1,101%
13,CN1CCN(CCCn2c3c(sc4ncccc43)c(=O)n3nnc(-c4ccccc4)c23)CC1,96.2%
14,COc1cc(C2=NN(c3ccc(S(N)(=O)=O)cc3)C(c3ccc(Cl)cc3)C2)cc(OC)c1OC (stereo not given),55.6%
15,Cn1c2ccccc2c2nn(C(=O)c3ccccc3)c(=O)nc21,96.2%
16,CN1CCc2cccc3c2C1Cc1ccc(O)c(O)c1-3 (stereo not given),80.8%
17,CCCCNNC(=O)c1ccc(Br)cc1,62.5%
18,O=C(Nc1ccc(F)cc1)c1ccc(C(=O)Nc2ccc(F)cc2)cc1,99.5%
19,COc1ccc(-c2nc(Nc3ccc(F)cc3)nc(Nc3ccc4c(c3)nc(C)n4Cc3ccccc3)n2)cc1,66.6%
20,CC1=C(C/C=C(\C)CCC[C@H](C)CCC[C@H](C)CCCC(C)C)C(=O)c2ccccc2C1=O,110%

row,Compound,growth
1,COc1ccc(-c2c3c(N)c4c(nc3nc3c2c(C)nn3-c2ccccc2)CCCC4)cc1,86.9%
2,Cc1nc2cc(Nc3nc(Nc4ccc(F)cc4)nc(-c4cccs4)n3)ccc2n1Cc1ccccc1,65%
3,Cc1ccc(N(CSc2ccc(Cl)cc2)CSc2ccc(Cl)cc2)cc1,71.9%
4,Cc1nc(NC(=O)COc2cccc(/C=C3\COc4ccccc4C3=O)c2)sc1C,83.2%
5,COc1ccc(NC(=O)c2ccc3c(c2)nc(-c2ccc(Cl)cc2)n3-c2cc(C(C)(C)C)[nH]n2)cc1,91.5%
6,O=C1C(Cl)=C(NCCCN2CCOCC2)C(=O)c2ccccc21,107%
7,NC(=O)c1cc(Cl)ccc1NC(=O)COc1ccccc1,90.5%
8,CCOC(=O)C(CC(c1ccccc1)N1CCCCC1)[N+](=O)[O-] (stereo not given),82.9%
9,CCOC(=O)c1cc2c(n(C)c1=O)-c1cnn(-c3ccc(OC)cc3)c1CC2,107%
10,COc1ccc(-n2ncc3c4nc(OC)c(S(=O)(=O)c5ccccc5)cc4ccc32)cc1,45.3%
11,O/N=C/c1cccs1,107%
12,Cc1nc2cc(Nc3nc(Nc4ccc(F)cc4)nc(-c4ccc(Cl)cc4)n3)ccc2n1Cc1ccccc1,86.5%
13,Cc1ccc(C(=O)Nc2ccccc2N)cc1,74.5%
14,COc1cc(C2C3=C(COC3=O)N(CCO)c3cc4c(cc32)OCO4)cc(OC)c1O (stereo not given),61.7%
15,COc1cc(/C=C/C(=O)C2=C(/C=C/c3ccc(O)c(OC)c3)NC(=O)NC2c2ccc(O)c(OC)c2)ccc1O (stereo not given),91.8%
16,O=C(C[Si](CC(=O)c1cccc(C(F)(F)F)c1)CC(=O)c1cccc(C(F)(F)F)c1)c1cccc(C(F)(F)F)c1,82.9%
17,COc1cccc(OC(=O)c2ccccc2)c1OC(=O)c1ccccc1,109%
18,Cn1c2ccccc2c2nn(Cc3ccccc3)c(=O)nc21,86.6%
19,COc1ccc(-c2c3c(N)c4c(nc3nc3c2c(C)nn3-c2ccccc2)CCCCC4)cc1,99.4%
20,CCCCC/C=C\C/C=C/CCCCCCCCNC(=O)Nc1ccc([N+](=O)[O-])cc1,93.5%
